Bioassay records from PubChem BioAssay.
KCNQ2 pot: enhances the rat KCNQ2 potassium channel; O88943; CHO-K1 KCNQ2, FluxOR thallium flux fluorescence; hits give high values; B-score at 10 µM; actives 0.54% (n = 310,000); AID 2239;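 active = fluorescence ratio B-score at least 3 SD of library B-scores, with initial fluorescence B-score within 3 of them, cut at about 5.3 in these data; same plate scores as AID 2156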;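 note: B-score of peak minus minimum over baseline fluorescence ratio after K+ and Tl+ stimulus; positive B-score means potentiation of KCNQ2 with more thallium influx and brighter signal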
KCNQ2 inh: blocks the rat KCNQ2 potassium channel; O88943; CHO-K1 KCNQ2, FluxOR thallium flux, 20 min; hits give low values; B-score at 10 µM; actives 1.1% (n = 310,000);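 active = fluorescence ratio B-score at most minus 3 library SDs, with starting brightness B-score within 2 library SDs, cut at about -5.5 in these data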
Kir21 confirm: confirmation of mouse Kir2.1 potassium channel inhibitors; Kir2.1-expressing cells, FluxOR thallium flux fluorescence; hits give low values; shares compounds with KCNQ2 pot; Tl flux remaining, % of negative control (hits give low values), % at 10 µM; actives 41% (n = 2,300);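 active = Primary-screen hit whose thallium flux fell at least 3 control SD below untreated wells in both duplicates, with normal baseline fluorescence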;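 note: 0% = blank wells without stimulus and 100% = stimulated no-compound controls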
HEK293 Tl flux: parental HEK293 activity in Kir2.1 inhibitor counter-screen; shares compounds with KCNQ2 pot; parental HEK293 cells, FluxOR thallium flux fluorescence; 0% = unstimulated blank wells; FluxOR signal as % of negative control (100 = no effect), % at 10 µM; actives 19% (n = 2,300);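 active = dye signal at least 3 control SD above or below untreated wells in both duplicates, raw fluorescence within 3, either direction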;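 note: percent is based on the flux ratio of peak minus minimum fluorescence over baseline F0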
CHO-K1 ctr: alters thallium flux in parental CHO-K1 cells, KCNQ2 counter-screen. actives 43% (n = 1,200). FluxOR thallium flux fluorescence; zero = vehicle mean+3SD, 100% = vehicle-minus-blank window. activity increase over 3SD of controls, % at 10 µM. shares compounds with KCNQ2 pot. AID 2282;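 active = signal rise of at least 3 SD above the untreated control mean, in both duplicate wells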;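 note: counter screen of KCNQ2 potentiator hits so any rise reflects channel-independent effects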
KCNQ1 pot spec: selectivity of KCNQ2 potentiators: effect on human KCNQ1; actives 28% (n = 1,200); activation over 3SD threshold, % at 10 µM; CHO KCNQ1 stable, FluxOR thallium flux fluorescence; beyond 3SD, as % of vehicle-control signal; shares compounds with KCNQ2 pot;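 active = fluorescence ratio rise of at least 3 SD of vehicle wells above their mean, in both replicate wells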;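 note: 0% = vehicle mean plus 3 SD and 100% = vehicle minus unstimulated blank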
Target sequence (P51787 whole entry, looked up): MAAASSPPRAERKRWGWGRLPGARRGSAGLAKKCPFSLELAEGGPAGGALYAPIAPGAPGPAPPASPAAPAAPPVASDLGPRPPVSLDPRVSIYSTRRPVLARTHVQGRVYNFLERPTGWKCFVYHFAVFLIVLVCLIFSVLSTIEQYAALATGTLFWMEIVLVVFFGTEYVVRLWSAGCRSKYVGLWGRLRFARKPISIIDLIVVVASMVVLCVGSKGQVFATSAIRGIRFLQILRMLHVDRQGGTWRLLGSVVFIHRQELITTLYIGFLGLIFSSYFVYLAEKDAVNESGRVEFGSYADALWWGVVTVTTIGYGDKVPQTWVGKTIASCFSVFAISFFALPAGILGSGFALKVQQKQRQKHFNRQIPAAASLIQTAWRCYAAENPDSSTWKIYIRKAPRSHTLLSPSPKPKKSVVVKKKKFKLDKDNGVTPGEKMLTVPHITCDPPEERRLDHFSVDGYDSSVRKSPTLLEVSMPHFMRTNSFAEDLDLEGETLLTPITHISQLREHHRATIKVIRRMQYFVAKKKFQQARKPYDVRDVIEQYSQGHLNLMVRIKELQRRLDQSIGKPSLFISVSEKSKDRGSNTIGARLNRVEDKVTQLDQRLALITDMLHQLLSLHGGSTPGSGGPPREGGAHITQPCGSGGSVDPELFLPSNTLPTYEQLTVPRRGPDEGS
KCNQ2 pot confirm: rat KCNQ2 channel potentiator confirmation; shares compounds with KCNQ2 pot; CHO-KCNQ2 cells, FluxOR thallium flux fluorescence; potentiation, less the hit threshold, % at 10 µM; actives 68% (n = 1,200); AID 2287;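 active = fluorescence ratio rising 3 SD or more over the vehicle control mean in both replicates, plus primary screen hit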;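 note: peak minus minimum thallium fluorescence divided by baseline after K/Tl stimulus; 0% = vehicle mean plus 3 SD and 100% = vehicle minus unstimulated blank difference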
Kir21 spec: selectivity of KCNQ2 potentiators: effect on mouse Kir2.1; shares compounds with KCNQ2 pot; HEK293 Kir2.1, FluxOR thallium flux fluorescence; activity over 3SD threshold, % at 10 µM; actives 2% (n = 1,200); AID 2345;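 active = fluorescence ratio rise of at least 3 SD above the vehicle-control mean, seen in both replicates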;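 note: 0% = vehicle mean plus 3 SD and 100% = vehicle minus no-stimulus blank window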
KCNQ2 W236L MoA: KCNQ2 potentiators acting on retigabine-insensitive rat KCNQ2 W236L mutant; AID 2558; CHO KCNQ2-W236L, automated patch clamp current; shares compounds with KCNQ2 pot; actives 10% (n = 940); current increase over 3SD of negative controls (%), hits give high values, % at 25 µM;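 active = current increase at least 3 SD of the untreated controls above them in both duplicate recordings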
Active calls of the source: *. This is a sample that favours compounds with a hit; in the whole collection about 1.6% have one here.

`CC(OC(=O)c1cccc(-n2cnnn2)c1)C(=O)Nc1cccc(Cl)c1` (configuration not stated) gave KCNQ2 pot 1.2, KCNQ2 inh inactive, Kir21 confirm inactive and HEK293 Tl flux inactive.
For Cc1ccc(NC(=O)O/N=C/c2ccc(N(C)C)cc2)cc1 the results were KCNQ2 inh inactive.
Screening C=CCNCc1cccn1-c1sc2c(c1C#N)CCCC2 returned KCNQ2 pot 0.43 and KCNQ2 inh inactive.
`COc1cccc(NC(=O)CN(C)C(=O)COc2ccc3ccccc3c2)c1` gave KCNQ2 inh inactive.
CCCCn1c(NC(=O)c2ccc(F)cc2)c(C#N)c2nc3ccccc3nc21 was read as KCNQ2 pot 5.7*, KCNQ2 inh inactive, Kir21 confirm inactive, HEK293 Tl flux 66%*, CHO-K1 ctr 103*, KCNQ1 pot spec -8, KCNQ2 pot confirm -4, Kir21 spec -38 and KCNQ2 W236L MoA inactive.
Screening CCOC(=O)c1sc(Nc2nc3c(OC)cccc3s2)nc1C returned KCNQ2 pot 0.13 and KCNQ2 inh inactive.
`Oc1c(Cl)cc(Cl)cc1/C=N/NC(=S)NC1CC2C=CC1C2` (configuration not stated) gave KCNQ2 pot 7.2*, KCNQ2 inh inactive, Kir21 confirm inactive, HEK293 Tl flux inactive, CHO-K1 ctr -10, KCNQ1 pot spec 70*, KCNQ2 pot confirm -16 and Kir21 spec -27.
Screening N=c1c2c(-c3ccccc3)c(-c3ccccc3)n(Cc3ccco3)c2ncn1Cc1ccccc1 returned KCNQ2 pot -5.9, KCNQ2 inh -5.9*, Kir21 confirm 65%* and HEK293 Tl flux inactive.
O=C(CN1CCCCCC1)Nc1ccc(Cl)cn1 was read as KCNQ2 inh inactive.
Screening Cc1ccc(NC(=O)[C@H](Cc2ccccc2)NC(=O)[C@@H]2Cc3ccccc3CN2)c(C)c1 returned KCNQ2 inh inactive.
For O=C(Nc1ccc(Oc2ccc3ccccc3c2)cc1)c1ccco1 the results were KCNQ2 pot 11*, KCNQ2 inh inactive, Kir21 confirm inactive, HEK293 Tl flux inactive, CHO-K1 ctr 10*, KCNQ1 pot spec 10*, KCNQ2 pot confirm 28*, Kir21 spec -17 and KCNQ2 W236L MoA 7.7%*.
Screening CC(C)c1ccc(C(C(=O)NC2CCCC2)N(C(=O)c2csnn2)C2CC2)cc1 (configuration not stated) returned KCNQ2 inh inactive.
For O=C(O)c1cc(-c2cccs2)nn1-c1cccc(Cl)c1 the results were KCNQ2 pot 8.9*, KCNQ2 inh inactive, Kir21 confirm inactive, HEK293 Tl flux inactive, CHO-K1 ctr 16*, KCNQ1 pot spec 28*, KCNQ2 pot confirm -7, Kir21 spec -12 and KCNQ2 W236L MoA inactive.
`CCOCCN1CCN(C(=O)CN2CCCC2=O)CC1` gave KCNQ2 inh inactive.
For COC(=O)c1sc(NC(=S)NC(=O)c2ccccc2C)nc1C the results were KCNQ2 pot 12*, KCNQ2 inh inactive, Kir21 confirm inactive, HEK293 Tl flux 302%*, CHO-K1 ctr -4, KCNQ1 pot spec 33*, KCNQ2 pot confirm 47*, Kir21 spec -37 and KCNQ2 W236L MoA inactive.
Cc1ccc(C)c(C2=NNC(=O)CC2)c1 was read as KCNQ2 pot 0.39 and KCNQ2 inh inactive.
For Cc1ccc(-c2cc(-c3n[nH]c(=S)o3)c3ccccc3n2)cc1 the results were KCNQ2 pot 14*, KCNQ2 inh inactive, Kir21 confirm inactive, HEK293 Tl flux 486%*, CHO-K1 ctr 47*, KCNQ1 pot spec -12, KCNQ2 pot confirm 168*, Kir21 spec -6 and KCNQ2 W236L MoA inactive.
Screening COc1ccc(/C=C2\CCC/C(=C\C=N\N(C)C)C2=O)cc1 returned KCNQ2 inh inactive.
COc1cccc(CNc2ccc3[nH]c(=O)[nH]c3c2)c1OCc1ccccc1 was read as KCNQ2 pot 7.9*, KCNQ2 inh inactive, CHO-K1 ctr 32*, KCNQ1 pot spec -21, KCNQ2 pot confirm -6 and Kir21 spec -78.
CCCSc1nc(N2CCOCC2)c2c(c1C#N)CC(C)(C)SC2 was read as KCNQ2 pot 1.1 and KCNQ2 inh inactive.
Screening O=C1NC(c2ccccc2)=C(c2nc3ccccc3s2)C(c2ccc(O)cc2)N1 (configuration not stated) returned KCNQ2 pot 15*, KCNQ2 inh inactive, Kir21 confirm inactive, HEK293 Tl flux inactive, CHO-K1 ctr -20, KCNQ1 pot spec -1, KCNQ2 pot confirm 11*, Kir21 spec -33 and KCNQ2 W236L MoA inactive.
Screening COc1ccccc1N1CCN(C(=O)CSc2ccccc2)CC1 returned KCNQ2 inh inactive.
For COC(=O)CC1C(=O)NCCN1C(=O)c1cc(OC)c(OC)cc1OC (configuration not stated) the results were KCNQ2 pot 0.22 and KCNQ2 inh inactive.
CC(C)Cc1nc(SCC(=O)N2CCOCC2)c2c(=O)n(C)c(=O)n(C)c2n1 was read as KCNQ2 pot 3.2 and KCNQ2 inh inactive.
Screening Cc1ccc(S(=O)(=O)Cc2ccc(C(=O)N3CCN(c4cc(C)ccc4C)CC3)o2)cc1 returned KCNQ2 pot 0.55 and KCNQ2 inh inactive.
Screening CCOC(=O)N1CCN(C(=O)COc2ccc3ccccc3c2Br)CC1 returned KCNQ2 pot 8.7*, KCNQ2 inh inactive, Kir21 confirm inactive, HEK293 Tl flux inactive, CHO-K1 ctr 13*, KCNQ1 pot spec 18*, KCNQ2 pot confirm 11*, Kir21 spec -30 and KCNQ2 W236L MoA inactive.
Cc1cc(C)c(S(=O)(=O)Cc2ccccc2)c(Cl)n1 was read as KCNQ2 pot 0.29 and KCNQ2 inh inactive.
For Cc1cccc(NC(=O)CSc2ncnc3sc(C)c(C)c23)n1 the results were KCNQ2 pot 0.74 and KCNQ2 inh inactive.
For COc1ccc2nc(C)c3c(c2c1)OC(C(C)(Cl)Br)C3 (configuration not stated) the results were KCNQ2 inh inactive.
Screening CCCCS(=O)(=O)Nc1ccc(C)cn1 returned KCNQ2 pot 1.2 and KCNQ2 inh inactive.
`COc1ccccc1CNC(=O)C1CCC(CNS(=O)(=O)c2ccccc2)CC1` (configuration not stated) gave KCNQ2 pot 1.1 and KCNQ2 inh inactive.
